According to PubChem BioAssay (NCATS):
Inconclusive results are not listed. A call without a number means that no potency is given here. Calls of active or inactive are those of the source. Calls come from the whole dose curve; as a rule, active = well fitted curve in the direction sought with a large enough effect; inconclusive = small, poorly fitted or top-dose-only effect, or another doubt; inactive = no such curve, though single readings can be large; an effect the other way counts as inactive or inconclusive.

Experiments:
[1] = qHTS to identify inhibitors of the type 1 interferon - major histocompatibility complex class I in skeletal muscle: primary screen against the NCATS LOPAC collection (AID 1347405);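 note: lytic HiBiT luminescence reporting HLA-B protein level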; note: potency is the fitted concentration of half-maximal effect
Summary of the method: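 Immortalized human C25cl48 myoblasts with HiBiT knocked into endogenous HLA-B*08:01 were stimulated with 4.0 ng/ml IFN-beta and given compounds in a 7-point, 1:4.3 titration from 46 uM final; after 24 hrs, lytic HiBiT luminescence was read.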

[2] = qHTS to identify inhibitors of the type 1 interferon - major histocompatibility complex class I in skeletal muscle: primary screen against the NCATS Pharmaceutical Collection (AID 1347407);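 note: luminescence of HiBiT knocked into endogenous HLA-B as interferon-induced MHC class I level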
Summary of the method: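 Immortalized human myoblasts (C25cl48) with HiBiT knocked into endogenous HLA-B*08:01 were stimulated with 4 ng/ml IFN-beta and treated with compounds (8-point, 1:5, top 46 uM final) for 24 h at 37 C; HiBiT lytic luminescence read.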

[3] = qHTS for inhibitors of adenylyl cyclases using a fission yeast platform: a pilot screen against the NCATS LOPAC library (AID 1347410)
Summary of the method: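 S. pombe CHP2027 (AC9-GNAS-PDE4D2) carrying a PKA-repressed fbp1-GFP reporter was exposed to LOPAC compounds (final up to 57 µM) for 18 h at 30C in the dark, in EMM with histidine, lysine and uracil; GFP gain-of-signal read by laser scanning cytometry.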

[4] = qHTS to identify inhibitors of the type 1 interferon - major histocompatibility complex class I in skeletal muscle: primary screen against the NCATS Mechanism Interrogation Plate v5.0 (MIPE) Libary (AID 1347411); note: nearly all actives have a fitted effect of over 65% in size; note: potency is the fitted concentration of half-maximal effect
Summary of the method: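 Immortalized human C25cl48 myoblasts with HiBit knocked into endogenous HLA-B*08:01 were stimulated with 4.0 ng/ml IFN-beta and exposed to compounds (11-point 1:3 titration, top 46 uM final) for 24 hrs at 37 C; HiBiT lytic luminescence measured.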

[5] = target: Protein phosphatase 1D (Homo sapiens) (UniProt O15297); assay: RapidFire Mass Spectrometry qHTS Assay for Modulators of WT P53-Induced Phosphatase 1 (WIP1) (AID 1347424);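 note: amount of dephosphorylated VEPPL-S-QETFS peptide product formed by WIP1; series mostly up to about 63 µM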
Sequence of Protein phosphatase 1D (Homo sapiens) (O15297 whole entry, looked up): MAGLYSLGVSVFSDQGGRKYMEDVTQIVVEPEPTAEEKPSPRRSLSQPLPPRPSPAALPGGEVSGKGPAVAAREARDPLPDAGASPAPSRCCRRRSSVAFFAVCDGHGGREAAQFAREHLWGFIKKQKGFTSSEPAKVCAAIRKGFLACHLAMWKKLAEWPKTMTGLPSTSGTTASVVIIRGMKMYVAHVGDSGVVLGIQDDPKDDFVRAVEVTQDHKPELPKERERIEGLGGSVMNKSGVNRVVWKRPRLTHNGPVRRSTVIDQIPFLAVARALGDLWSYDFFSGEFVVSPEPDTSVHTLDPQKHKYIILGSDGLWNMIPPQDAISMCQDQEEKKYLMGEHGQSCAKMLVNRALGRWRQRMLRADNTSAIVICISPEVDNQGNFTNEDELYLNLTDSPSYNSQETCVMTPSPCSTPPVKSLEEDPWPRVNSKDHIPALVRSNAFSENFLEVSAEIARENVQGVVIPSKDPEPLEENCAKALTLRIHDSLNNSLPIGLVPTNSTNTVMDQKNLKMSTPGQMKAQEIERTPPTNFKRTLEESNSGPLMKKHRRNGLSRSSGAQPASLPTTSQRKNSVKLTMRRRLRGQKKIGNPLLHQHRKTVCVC
Summary of the method: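 WIP1 (10 nM final) was preincubated 1 h at room temperature with compounds in Tris-HCl pH 7.5, 30 mM MgCl2, TCEP, EGTA, BSA; 2 uM VEPPL-pS-QETFS phosphopeptide was added for 5 min, quenched with formic acid, and dephosphorylated product quantified by RapidFire MS.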

[6] = target: Protein phosphatase 1D (Homo sapiens) (UniProt O15297); assay: Rhodamine-PBP qHTS Assay for Modulators of WT P53-Induced Phosphatase 1 (WIP1) (AID 1347425)
Summary of the method: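 Read-out: Rhodamine-PBP fluorescence (ex 525/em 598 nm) for released Pi, read each minute for 11 min after adding 10 uM VEPPL-pS-QETFS; signal taken as f1 minus pre-substrate f0. Enzyme 5 nM WIP1 with 1 hr room-temperature compound preincubation.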

[7] = Validation qHTS assay for inhibitors of Activation Induced Cytidine Deaminase (AID): UDG Counterscreen signal (AID 1347427)
Summary of the method: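 Counterscreen read of UDG activity (2 U/mL, 4/3x) in the FRET deamination format with AID (1 uM, 4/3x), DJC20/DJC23 substrates (250 nM, 4x), 4 h at room temperature. NaOH stop, fluorescence at 560 ex/665 em.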

[8] = target: Single-stranded DNA cytosine deaminase (Homo sapiens) (UniProt Q9GZX7); assay: Validation qHTS assay for inhibitors of Activation Induced Cytidine Deaminase (AID): AID signal (AID 1347429)
Sequence of Single-stranded DNA cytosine deaminase (Homo sapiens) (Q9GZX7 whole entry, looked up): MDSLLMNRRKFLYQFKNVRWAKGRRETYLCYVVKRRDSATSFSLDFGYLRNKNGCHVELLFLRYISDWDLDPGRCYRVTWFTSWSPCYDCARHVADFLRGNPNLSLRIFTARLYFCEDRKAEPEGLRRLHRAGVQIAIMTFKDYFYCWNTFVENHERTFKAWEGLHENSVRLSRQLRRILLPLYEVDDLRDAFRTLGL
Summary of the method: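 AID and UDG were combined and compounds added at final up to 114 uM, then DJC20/DJC23 FRET substrate was added for 4 hr at room temperature. NaOH was then added for 30 min before fluorescence was read at 540/590 nm.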

[9] = Primary qHTS for inhibitors of La Crosse Virus (LACV) - induced cell death in SH-SY5Y cells (AID 1508616);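 note: top concentration of the series differs between compounds; higher means more rescue of cells from virus-induced death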
Summary of the method: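 Luminescent ATP readout (ATPLite 1step, 5 min room temperature) measured rescue from LACV-induced death after 6 days of infection at 0.01 MOI; normalized to infected DMSO wells and uninfected DMSO wells.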

[10] = target: Calcium and integrin-binding protein 1 (Homo sapiens) (UniProt Q99828); assay: Validation qHTS for Identification of Calcium Integrin Binding protein 1 (CIB1) Competitor (AID 1508618)
Sequence of Calcium and integrin-binding protein 1 (Homo sapiens) (Q99828 whole entry, looked up): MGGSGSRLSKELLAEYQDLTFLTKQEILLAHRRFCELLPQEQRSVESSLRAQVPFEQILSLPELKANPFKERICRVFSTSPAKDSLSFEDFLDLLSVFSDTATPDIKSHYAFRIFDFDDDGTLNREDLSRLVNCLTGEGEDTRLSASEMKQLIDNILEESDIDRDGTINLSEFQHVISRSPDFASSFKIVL
Summary of the method: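 CIB1-GST (1 uM final) in 5 mM HEPES pH 7.4, 125 mM NaCl, 5 mM CaCl2, 0.01% Tween20 was preincubated 15 min at room temperature with compound (up to 114 uM), then FITC-alphaIIb peptide (100 nM) added for 15 min; fluorescence polarization read.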

[11] = target: Calcium and integrin-binding protein 1 (Homo sapiens) (UniProt Q99828); assay: Primary qHTS for Identification of Calcium Integrin Binding Protein 1 (CIB1) Competitor (AID 1508620);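 note: GST tagged CIB1 binding a fluorescein labelled alphaIIb integrin peptide tracer; top concentration of the series differs between compounds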
Summary of the method: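 Fluorescence polarization competition: CIB1-GST (1 uM final) preincubated with compound 15 min at room temperature, then FITC-labeled alphaIIb peptide (100 nM final) added for another 15 min. Polarization read at Ex 480/Em 540.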

SMILES | Potency [1] | Potency [2] | outcome [3] | Potency [4] | Potency [5] | outcome [6] | Potency [7] | Potency [8] | Potency [9] | Potency [10] | Potency [11]
COc1ccc(C2CNC(=O)C2)cc1OC1CCCC1 (stereo not given) | inactive | inactive | inactive | inactive | inactive | inactive | inactive | inactive | inactive | inactive | inactive
Clc1ccc(C(c2ccccc2Cl)C(Cl)Cl)cc1 (stereo not given) | inactive | inactive | inactive |  | inactive | inactive | inactive | inactive | inactive | inactive | inactive
COc1ccc2c(c1)c(CC(=O)O)c(C)n2C(=O)c1ccc(Cl)cc1 |  |  |  |  |  |  | inactive | inactive | inactive | inactive | inactive
O=C1Cc2cc(CCN3CCN(c4nsc5ccccc45)CC3)c(Cl)cc2N1 |  | inactive | inactive |  | inactive | inactive | inactive | inactive | inactive | inactive | inactive
CS(=O)(=O)Nc1ccc([N+](=O)[O-])cc1Oc1ccccc1 |  | inactive | inactive |  | inactive | inactive | inactive | inactive | inactive |  | 
Cn1c(=O)c2[nH]cnc2n(C)c1=O |  |  |  |  | inactive | inactive |  |  | inactive | inactive | inactive
COc1cc2nc(N3CCN(C(=O)c4ccco4)CC3)nc(N)c2cc1OC |  |  | inactive |  | inactive | inactive |  |  | inactive | inactive | inactive
CC(C)Cc1ccc(C(C)C(=O)O)cc1 (stereo not given) |  |  | inactive |  | inactive | inactive |  |  | inactive |  | 
O=C(Nc1ccc([N+](=O)[O-])cc1Cl)c1cc(Cl)ccc1O |  | inactive | inactive | inactive | inactive | inactive | inactive | inactive | inactive |  | inactive
CC(C)C(=O)Nc1ccc([N+](=O)[O-])c(C(F)(F)F)c1 | inactive |  | inactive | inactive | inactive | inactive | inactive | inactive | inactive | inactive | inactive
Cc1ccc(-c2cc(C(F)(F)F)nn2-c2ccc(S(N)(=O)=O)cc2)cc1 | inactive | inactive | inactive |  |  |  |  |  | inactive | inactive | inactive
COC(=O)Nc1nc2ccc(C(=O)c3cccs3)cc2[nH]1 |  | inactive | inactive |  | inactive | inactive | inactive | inactive |  | inactive | inactive
CN(C)C(=O)C(CCN1CCC(O)(c2ccc(Cl)cc2)CC1)(c1ccccc1)c1ccccc1 |  | inactive | inactive |  | inactive | inactive | inactive | inactive |  | inactive | inactive
O=c1c(-c2ccc(O)cc2)coc2cc(O)cc(O)c12 | 17.8 µM (active) |  | inactive | 9.51 µM (active) | inactive | inactive | inactive | inactive | inactive | inactive | inactive
Cc1cn([C@H]2C[C@H](N=[N+]=[N-])[C@@H](CO)O2)c(=O)[nH]c1=O |  |  |  |  | inactive | inactive |  |  | inactive |  | inactive
CC#C[C@]1(O)CC[C@H]2[C@@H]3CCC4=CC(=O)CCC4=C3[C@@H](c3ccc(N(C)C)cc3)C[C@@]21C |  | inactive | inactive | inactive | inactive | inactive | inactive | inactive | inactive | inactive | inactive
CN1C2CCC1CC(OC(=O)C(CO)c1ccccc1)C2 (stereo not given) |  |  | inactive |  |  |  |  |  | inactive | inactive | 
